# Test results from the supplement of paper PMC10338343.
# ± gives the standard deviation.
# System: MILI (PIWIL2) piRISC loaded with piRNA #1 (26 nt)
# Test: pre-steady-state target cleavage rate (min^-1); guide: piRNA #1 5'p-UGAGGUAGUAGGUUGUAUAGUAUCCA; MIWI and MILI are mouse PIWI proteins and EfPiwi is from a freshwater sponge; tags in brackets are library labels; higher = faster piRNA-guided slicing of the target
# Conditions: auxiliary factor: 500 nM mouse GTSF1
# How it was run: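 Using HEPES–potassium acetate buffer at 33 °C, 1 nM active affinity-purified piRISC with a single synthetic guide was mixed with 0.1 nM transcribed, DNA-blocked target RNA library for 0–8 or 0–960 min, with or without 500 nM GTSF1 partner protein. Uncleaved targets were sequenced and normalised to depth and to weakly complementary targets, and three trials were pooled with k3 capped at 0.0001 min^-1. A burst-and-steady-state fit gave the pre-steady-state cleavage rate.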
row,Sequence,pre-steady-state target cleavage rate
1,GGAGACCUAUCUUUACAACCUACAACCUCA,0.0745 ± 0.01
2,GGAGAUGAUACUAUACAACCUACUACCUCA,0.198 ± 0.013
3,GGAGACCUAUGAUUACAACCUACUACCGUCA,0.00492 ± 0.0022
4,GGAGACCUUACUAUAAAACCUACUACCUCA,0.16 ± 0.019
5,GGAGACCUAACAUAACAACCUACUACCUCA,0.0321 ± 0.011
6,GGAGACCAUACUAUAGAACCUACUACCUGA,0.00906 ± 0.0046
7,GGAGACCUAACUAUACAACCUACUUACCUCA,0.135 ± 0.021
8,GGAGACCUAACUAUAGAACGUACUACCUCA,0.00603 ± 0.0028
9,GGAGACCUAUGUAUACAACCUACCUACCUCA,0.0358 ± 0.0076
10,GGAGACCUAUCUAUACAAGCUAGUACCUCA,0.107 ± 0.017
11,GGAGACCUAUGAAUACAAGCUUCUACCUCA,0.0038 ± 0.002
12,GGAGAGGAUACUAUUGAACCUACUACCUCA,0.124 ± 0.011
13,GGAGACCUAACUAUACAACCUAGUACCUCA,0.016 ± 0.0088
14,GGAGACCUAUGUUUACAACCUACUACCACA,0.0147 ± 0.0041
15,GGAGACCUUACUAUACAUCCUUCUACCUCA,0.0405 ± 0.0086
16,GGAGACCUUACUAUUCAACCUACUUCCUCA,0.0623 ± 0.013
17,GGAGACCUAUGAUAUGUACCUACUACCUGCA,< 0.0001
18,GGAGACCUAUCAAUACAACCAACUACCUCA,0.00756 ± 0.0033
19,GGAGACCUUACUAUACAACCUACUUGGAGA [g7:g22:cont:t1A],0.00375 ± 0.0034
20,GGAGACCUAUGAUAUGUUGCUACUAGGACA,< 0.0001

row,Sequence,pre-steady-state target cleavage rate
1,GGAGACCUAUGAUAACAAGCCUACUACCUCA,< 0.0001
2,GGAGACCUAACUAUAGAACCUACUACCUCA,0.131 ± 0.021
3,GGAGACCUAACUAUACAAGCUACAACCUCA,0.182 ± 0.026
4,GGAGACCAUAGUAUACAACCAACUACCUCA,0.00718 ± 0.0021
5,GGAGACCUAUGAUAUGUUCCUAGUACCUGA,< 0.0001
6,GGAGACCUAUCUAUACAACCUACUACACUCA,0.179 ± 0.022
7,GGAGACCUAUGAAUACAACCGACUACCUCA,0.00328 ± 0.003
8,GGAGACCUAUGUAUACAACCUACUACCUCC [g2:g19:cont:t1C],0.0539 ± 0.0077
9,GGAGACCAUACUAAACAACCUACUAGCUCA,0.165 ± 0.03
10,GGAGACCUUACUGAUACAACCUACUACCUCA,0.0968 ± 0.011
11,GGAGACCUAUCUAUACAACCUAGUUCCUCA,0.0148 ± 0.0059
12,GGAGACCUAUGAAUACAUCCUACUACCACA,0.0133 ± 0.0041
13,GGAGUGGAUUGUAUACAACCUACUACCUCA,0.151 ± 0.0098
14,GGAGACCUAUGUAUUCUACCUACUACCUCA,0.0111 ± 0.0026
15,GGAGACCUAACUAAACAACCUACAACCUCA,0.131 ± 0.029
16,GGAGACCUAACAAUACUACCUACUACCUCA,0.0399 ± 0.013
17,GGAGACCAUACUAUAGUUCCUACUACCUCA,0.156 ± 0.019
18,GGAGACCUUACAAUACAACCUACAACCUCA,0.111 ± 0.011
19,GGAGACCUAACUAUAGCAACCUACUACCUCA,0.0973 ± 0.023
20,GGAGACCUAUGUAUACAACCUAGUUCCUCA,0.00347 ± 0.003
